The list is not random: actives were taken first. Their share in the collection is about 1.8%.
Vif-APOBEC3F blk: blocks the Vif interaction with APOBEC3F | 390,000 tested, 0.2% active | Potency, µM (top dose mostly 46.1 µM), without a hit: at the highest dose activity, negative = active | AID 602313 | HeLa A3F-eYFP + Vif (tagged APOBEC3F with the HIV-1 protein that degrades it), YFP fluorescence increase; further: % of control where 0% means no effect; nearly all actives have a fitted effect of over 65% in size
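Fluorescence increase (Ex 488/Em 500-530) after overnight compound treatment at 37 deg C flags inhibition of Vif-driven A3F-eYFP loss in stable HeLa A3F-eYFP/Vif cells seeded overnight beforehand.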
Vif-A3G inh: Vif-A3G binding inhibition; AID 602310; HeLa A3G-eYFP + Vif (tagged APOBEC3G with the HIV-1 protein that degrades it), YFP fluorescence, overnight; 410,000 tested, 0.076% active; Potency, µM (series often up to 46.1 µM), for the others: top-dose activity, negative = active, hits mostly inhibitors; further: on the % scale 0 is the no-effect control and ±100 the full control effect; nearly all actives have a fitted effect of over 60% in size
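HeLa cells stably expressing Vif and C-terminally eYFP-tagged A3G, seeded overnight at 37 deg C, then exposed to compound by pintool overnight at 37 deg C. Rise in yellow fluorescence (Ex 488/Em 500-530, Acumen) marks blocked Vif-driven A3G degradation.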
VDR inh: inhibitors of human vitamin D receptor | VDR-SRC2-3 peptide fluorescence polarization, 2 h | Potency, µM, for inactives: max response, negative = inhibition, actives largely listed as inhibitors | 400,000 tested, 0.93% active | AID 504847; further: on the % scale 0 is the no-effect control and ±100 the full control effect
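The screen uses fluorescence polarization to detect compounds that interfere with recruitment of the SRC2-3 coactivator peptide to VDR; plates are read after 2 h at room temperature.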
TrxR1 inh: blocks rat thioredoxin reductase 1; O89049; recombinant rTrxR1, NADPH fluorescence consumption, selenite substrate; Potency, µM (highest dose often 114 µM), for the others: at the highest dose activity change, negative = inhibition, actives largely listed as inhibitors; 390,000 tested, 1% active; AID 588453; further: on the % scale 0 is the no-effect control and ±100 the full control effect; nearly all actives have a fitted effect of over 65% in size
Target sequence (O89049 whole entry, looked up): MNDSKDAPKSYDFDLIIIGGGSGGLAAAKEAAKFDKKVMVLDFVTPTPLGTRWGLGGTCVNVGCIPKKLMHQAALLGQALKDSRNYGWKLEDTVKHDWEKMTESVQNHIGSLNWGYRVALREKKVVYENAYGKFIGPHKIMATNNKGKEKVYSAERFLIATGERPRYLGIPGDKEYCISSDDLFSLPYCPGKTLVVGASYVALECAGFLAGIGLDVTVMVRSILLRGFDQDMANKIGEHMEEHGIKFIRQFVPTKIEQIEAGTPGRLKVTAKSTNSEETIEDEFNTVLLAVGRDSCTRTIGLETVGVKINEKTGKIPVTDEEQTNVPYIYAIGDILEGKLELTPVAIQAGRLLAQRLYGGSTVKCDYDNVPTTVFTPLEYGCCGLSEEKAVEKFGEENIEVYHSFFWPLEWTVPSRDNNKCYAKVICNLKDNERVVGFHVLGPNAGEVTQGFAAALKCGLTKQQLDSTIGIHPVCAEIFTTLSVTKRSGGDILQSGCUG
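Rat TrxR1 (90 nM in the dispensed reagent) was pre-reduced with 400 uM NADPH for 5 min at room temperature, then incubated with compound for 15 min. After 400 uM selenite was added, NADPH fluorescence (Ex 340/Em 450 nm) was followed for 8 min.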
TrxR1 substrate: is turned over as a substrate by rat TrxR1; 390,000 tested, 0.01% active; Potency, µM (highest dose often 114 µM), for inactives: top-dose activity change, negative = substrate turnover; purified TrxR1 substrate turnover, NADPH consumption readout; AID 588456; further: on the % scale 0 is the no-effect control and ±100 the full control effect; nearly all actives have a fitted effect of over 50% in size
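Rat TrxR1, dispensed at 90 nM, was prereduced with 400 uM NADPH (final) for 5 min at ~22 deg C, then incubated with compound 15 min before 400 uM selenite. A first-read NADPH fluorescence drop versus no-compound background flagged substrates.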
* marks the source's active call; other numbers are inactive results; ? = inconclusive; · = no result shown; ! = a repeat was not active; [ ] = another dose, or the depositor's remark. The call rests on the fitted dose curve; in most records, active means well fitted curve in the direction sought with a large enough effect; inconclusive means small, poorly fitted or top-dose-only effect, or another doubt; inactive means no such curve, though single readings can be large; an effect the other way counts as inactive or inconclusive. Potency means the concentration at half of the fitted maximal effect.

SMILES | Vif-APOBEC3F blk | Vif-A3G inh | VDR inh | TrxR1 inh | TrxR1 substrate
CC(C)N1CCc2c(sc(NC(=O)c3cc4cc([N+](=O)[O-])ccc4s3)c2C(N)=O)C1 | ? | 8.91µM* | 72.8% | 2.5%[57.1 µM] | 4.2%[57.1 µM]
CCOC(=O)N1CCN(CCC(=O)Nc2ccc(OC)cc2OC)CC1 | 1.3% | 1.3% | 9.2% | 7.2%[57.1 µM] | 2.0%[57.1 µM]
O=C(NC(=S)Nc1cccc(S(=O)(=O)NC2=NCCC2)c1)c1cc(-c2ccco2)nc2ccccc12 | -5.6% | ? | -22.9% | 25.1µM* | 28.3%
[N-]=C=C1C(=S)NC(=O)[C@H]([n+]2ccccc2)[C@H]1c1ccc(Cl)cc1 | 0.9% | 0.8% | 44.7µM* | ? | -8.5%
COc1ccc(Cn2nnnc2C(c2ccccc2)N2CCN(c3ccccc3)CC2)cc1 (centres undefined) | · | -2.8% | 5.0% | 23.0% | 7.7%
CC(C)(C)n1ncc2c(=O)n(Cc3ccc(C#N)cc3)cnc21 | · | 0.3% | · | -2.0% | -0.2%
CCOc1ccc(/C=C/C(=O)c2ccccc2)cc1OC | -5.2% | -12.4% | 79.4µM* | ? | -9.5%
CCOc1ccc(C(=O)NCCn2cc(SCC(=O)NCCc3ccc(OC)c(OC)c3)c3ccccc32)cc1 | -1.8% | -2.5% | 6.7% | 12.8% | -1.7%
C#CCOCCOCCOCCNc1nc(N2CCN(C(=O)CCCCCCCCCCNC(=O)[C@H](CCCCN)n3cc(CCO)nn3)CC2)nc(N2CCN(C(=O)CCCCCCCCCCNC(=O)[C@@H]([C@H](C)O)n3cc(C)nn3)CC2)n1 | -0.4% | -21.6% | -10.3% | 50.1µM* | 6.0%
CCc1cccc(NC(=O)c2cc3c(=O)n(Cc4ccc(OC)cc4)ccc3nc2C)c1 | 1.5% | -6.8% | 6.6% | 10.2%[57.1 µM] | 2.6%[57.1 µM]
O=C(c1ccc(S(=O)(=O)Cc2cc(F)ccc2F)c([N+](=O)[O-])c1)N1CCCCC1 | 1.3% | ? | ? | 4.47µM* | 0.1%
Cc1ccc(C2N=C(Nc3nc4ccccc4o3)NC3=C2C(=O)CC(C)(C)C3)cc1 (centres undefined) | · | 2.1% | -14.5% | 10.3% | 5.1%
Cc1ccc(CSc2nc3cccnc3n2Cc2nc(-c3ccccc3F)oc2C)cc1 | -16.9% | -10.1% | 8.1% | 26.6% | 20.4%
C/C(=N\OC(=O)c1ccc(C)cc1)c1c(C)nc2cc(C)ccn12 | 14.3% | -3.0% | -0.5% | 28.2µM* | 10.5%[57.1 µM]
Clc1ncc(C#Cc2ccccc2)c2ncncc12 | · | · | 28.2µM* | 17.8µM* | 35.4%
CC(=O)Nc1c2c3c(cccc3n(C)c1=O)C(=O)c1ccccc1-2 | 1.1% | -0.3% | 16.1% | -19.9% | -6.0%
O=C(CCNc1cccc(F)c1)c1cccc([N+](=O)[O-])c1 | 5.8% | -6.0% | 89.1µM* | 6.31µM* | -3.0%[57.1 µM]
O=[N+]([O-])c1ccc(S(=O)(=O)c2ccccc2)nc1 | 5.6% | -27.5% | 39.8µM* | ? | 13.2%[57.1 µM]
CS(=O)(=O)N1CCN(/[N+]([O-])=N/Oc2ccc([N+](=O)[O-])cc2[N+](=O)[O-])CC1 | · | -9.5% | · | 8.91µM* | -2.7%
O=C1C2CC=CCC2C(=O)N1Nc1ccccc1 (centres undefined) | -13.5% | -0.4% | 3.2% | 4.7%[57.1 µM] | 0.1%[57.1 µM]
CN(C)c1ccc(/C=C/c2cc3ccccc3c[n+]2C)cc1 | · | 3.1% | · | -24.5% | -14.8%
O=C(Cc1ccc([N+](=O)[O-])cc1)N/N=C/c1ccc([N+](=O)[O-])o1 | -6.1% | -13.9% | -2.5% | 14.1µM* | -3.3%
CCCCCCCCCC[n+]1ccc(/C=C/c2ccc(N(C)C)cc2)c2ccccc21 | · | ? | · | ? | -14.3%
Cc1ccccc1NC(=O)c1nn(C)c(C(=O)Nc2ccccc2C)c1[N+](=O)[O-] | 0.0% | 2.1% | 2.2% | 7.1% | -3.4%
O=C(/C=C/c1ccc(O)cc1)c1ccccc1 | -5.0% | -12.7% | -14.7% | -12.7% | -9.3%
SMILES | Vif-APOBEC3F blk | Vif-A3G inh | VDR inh | TrxR1 inh | TrxR1 substrate
CCCn1c(CC)nc([N+](=O)[O-])c1S(=O)(=O)c1ccccc1 | -3.6% | ? | ? | 0.316µM* | 18.2%
C=CCNC1=C2C[C@@H](C)C[C@H](OC)[C@H](O)[C@@H](C)/C=C(\C)[C@H](OC(N)=O)[C@@H](OC)/C=C/C=C(\C)C(=O)NC(=CC1=O)C2=O | · | · | -12.7% | · | ·
COCOc1cc(OC)ccc1C(=O)/C=C/c1cccc(C(F)(F)F)c1 | · | · | 28.2µM* | · | ·
Oc1cc(CNCc2ccccc2)c(O)cc1CNCc1ccccc1 | 1.0% | -2.9% | -27.1% | 79.4µM* | -10.0%
NC(=O)N1c2ccccc2CC(=O)c2ccccc21 | 5.5% | -3.9% | 50.1µM*! | 10.2% | 1.8%
N#Cc1c(N)n(Cc2ccccc2)c(=O)c2cc([N+](=O)[O-])ccc12 | 3.0% | -21.9% | -22.0% | 10.3%[57.1 µM] | 7.8%[57.1 µM]
NC(=O)c1ccc(NC(=O)c2cncn2-c2ccccc2)cc1 | -3.6% | -1.1% | 79.4µM* | 6.2%[57.1 µM] | 7.4%[57.1 µM]
C=C1C=C(C(F)F)n2ncc(C(=O)NCc3ccc(Cl)cc3)c2N1 | · | -3.8% | · | 2.0% | 1.3%
CCCCCCCCCCCCCCCCOCCOCCOCCOCCOCCOCCOCCOCCOCCOCCOCCOCCOCCOCCOCCOCCOCCOCCOCCOCCO | · | · | 1.6% | · | ·
Cc1ccccc1NC(=O)c1cccc(S(=O)(=O)Nc2cccc(C(=O)O)c2)c1 | 10.1% | -4.4% | 9.8% | 11.3%[57.1 µM] | 7.2%[57.1 µM]
Cc1cc(C)nc(SCc2cc(=O)c(OC(=O)c3ccc(Br)o3)co2)n1 | -4.1% | 1.2% | ? | 79.4µM* | -10.7%
COc1cccc(NC(=O)/C=C/c2ccco2)c1 | -5.7% | -1.5% | -0.8% | -68.8% | -6.7%
O=C(CS(=O)(=O)c1ccccc1)c1cc2ccccc2oc1=O | 3.9% | -3.0% | -11.5% | 15.8µM* | -8.5%
CS(=O)(=O)N1CCN(/[N+]([O-])=N/Oc2ccc([N+](=O)[O-])cc2[N+](=O)[O-])CC1 (tested in a mixture with another compound) | · | -0.5% | · | 11.2µM* | 5.0%
CC1(C)CC(=Cc2ccccc2[N+](=O)[O-])C(=O)c2ccccc21 | -12.1% | 1.1% | · | · | ·
CN(CC(=O)O)c1ccc(/C=C/c2ccnc3ccccc23)cc1 | · | ? | · | -0.6% | -3.0%
COc1ccc(/C=C/C(=O)c2c(O)c(OC)c3occc3c2OC)cc1OC | · | · | · | -34.1% | -2.0%
CS(=O)(=O)N1CCN(c2ccc(NC(=O)C(c3ccccc3)c3ccccc3)cc2)CC1 | 4.3% | 1.3% | -3.7% | 18.6% | 2.0%
COc1ccc(/C=c2\[nH]c(=O)/c(=C/c3ccc(OC)c(OC)c3)[nH]c2=O)cc1OC | · | 4.6% | · | 10.7% | -3.5%
CC(C)(C)C1CCc2c(sc(NC(=O)c3cc4ccccc4c(=O)o3)c2C(N)=O)C1 (centres undefined) | -6.3% | -1.6% | -13.9% | 8.7% | -0.1%
CS(=O)(=O)c1ccc2nc(N)sc2c1 | 3.2% | -1.2% | -7.5% | 22.5%[57.1 µM] | -0.8%[57.1 µM]
Cc1cc(O)c(C(C[N+](=O)[O-])c2ccc(Cl)cc2)c(=O)o1 (centres undefined) | -6.8% | 2.2% | -27.4% | -33.7% | -1.8%
COc1ccc(-c2onc(C)c2C)cc1S(=O)(=O)Nc1cc(Cl)ccc1C | 0.0% | -18.3% | 14.4% | 1.7%[57.1 µM] | -1.1%[57.1 µM]

Assay outcomes (PubChem)
